The values that follow come from ChEMBL document CHEMBL1157539, “Thousands of chemical starting points for antimalarial lead identification” (Nature, 2010).

The assay has as its system Plasmodium falciparum. Nature of the assay: GSK_TCMDC: Inhibition of Plasmodium falciparum Dd2 in whole red blood cells, using parasite LDH activity as an index of growth. Test compounds present at 2uM. It counts as functional.
By Inhibition is commonly meant the share of the control response that was lost under treatment. For `CCOc1ccccc1CNc1nccc(NCc2ccc(Cl)cc2Cl)n1`, the Inhibition worked out at 58%.
For `FC(F)(F)c1ccc2[nH]ccc(=NN=Cc3ccccc3Cl)c2c1` the value was 83%; for `CCCc1cc(=O)[nH]c(-n2nc(C)cc2NC(=O)c2cc3ccccc3o2)n1`, 63%.
Consider `O=C(N[C@@H](CC1CCCCC1)C(=O)NCCN1CCCCC1)c1ccc(O)c(-c2cccc(C(F)(F)F)c2)c1`, for which the Inhibition was 97%.
On to `O=C(NCC1CCC(C(=O)NC2CCCc3ccccc32)CC1)c1ccc(O)c(-c2ccc(Cl)c(Cl)c2)c1` (centres undefined), for which the Inhibition amounted to 86%.
As for `O=C(O)C(F)(F)F.O=S(=O)(NCCN1CCCC1)c1cccc(-c2ccc(CNCc3ccccc3)cc2)c1`, the Inhibition was found to be 41%.
To `COc1ccc(NS(=O)(=O)c2ccccc2Br)cc1N1CCN(C)CC1.Cl` belongs 3%.
For `O=C(Cc1ccccc1)NC1(c2ccccc2)CCN(CCc2c[nH]c3ccc(F)cc23)CC1` the value was 62%.
For `COc1ccc2ccc(F)c(CC(=O)N3CCOC(CNCc4cccc(-c5ccsc5)n4)C3)c2n1` (centres undefined) the value was 1%; for `O=C(O)C(F)(F)F.c1ccc(CNCc2ccc(-c3cccc(-c4nc5ccccc5[nH]4)c3)cc2)cc1`, 78%; for `O=C(Nc1ccccc1F)NC1CCN(c2ccnc(Nc3ccc(F)cc3)n2)C1` (centres undefined), 74%.
`O=C(O)C(F)(F)F.c1cc(-c2ccc(CNCc3ccc(-c4csnn4)cc3)cc2)cc(-c2nc3ccccc3[nH]2)c1` had an Inhibition of 96%.
To `CCCc1c(C(=O)Nc2ccc3c(c2)CCN(C2CCC2)CC3)cnn1-c1ccc(Cl)cc1.O=C(O)C(F)(F)F` belongs 12%; to `O=C(Nc1cccc(-c2nn3ccccc3c2-c2ccnc(Nc3cccc(C(F)(F)F)c3)n2)c1)c1c(F)cccc1F`, 91%; to `COc1ccc(OCCn2cc(C(=O)c3ccco3)c3ccccc32)cc1`, 61%.
`O=C(O[C@@H]1CN[C@H](C#Cc2cc3ncnc(Nc4ccc5c(cnn5Cc5cccc(F)c5)c4)c3s2)C1)N1CCCC1` had an Inhibition of 56%.
For `CC[C@H](N/C(=N\c1ccc(-c2ccccc2)cc1)Nc1ccc(C#N)cc1O)c1ccccc1` the value was 97%; for `CCN(CC)CC(O)c1cc(-c2ccc(C)cc2)nc2c(C)cc(C)cc12.Cl` (centres undefined), 99%.
To `COc1ccc(/N=[N+](\[O-])c2ccccc2/[N+]([O-])=N/c2ccc(OC)cc2)cc1` belongs 29%; to `COc1ccc(C(=O)N2CCC(CN3CCOC(c4ccccc4)(c4ccccc4)C3)CC2)cc1`, 96%.
For `C=CCOC(=O)N1CCC(CNCc2cccc(-c3ccc(-c4nc5cccc(C)c5[nH]4)cc3)c2)C1.O=C(O)C(F)(F)F` (centres undefined) the value was 82%; for `c1cc(Nc2nccc(-c3cnn4ncccc34)n2)cc(-c2cnco2)c1`, 83%; for `Cc1ccc(O)cc1Nc1c(C(N)=O)cnc2ccc(-c3cncs3)cc12`, 99%.
Consider `O=C(Nc1ccc(CN2CCN(S(=O)(=O)c3cccc(Cl)c3)CC2)cc1)c1cccs1.O=C(O)C(F)(F)F`, for which the Inhibition worked out at 41%.
